# ChEMBL document CHEMBL4513216, “Probing the Open Global Health Chemical Diversity Library for Multistage-Active Starting Points for Next-Generation Antimalarials” (ACS Infect Dis, 2020)
# Screen size: about 69,000 compounds; about 8,600 (12%) showed an effect of 50% or more. For the sample, strong results were picked, then their nearest neighbours and some compounds at random.
# Test system: Plasmodium berghei
# Assay: Screen against P. berghei liver stage (PbLuc), transformed with Luciferase, at 10uM
# Assay type: functional, HepG2
# Details: tested at 10 uM
row,SMILES,INHIBITION
1,O=C(NCC1CCN(c2ncccn2)CC1)c1cnccn1,71.8%
2,Cc1cc(C)n(CC2CCN(CC(O)CN3CCOCC3)CC2)n1 (stereo not given),-5.22%
3,CCC(C)NC(=O)c1cncc(Br)c1 (stereo not given),-76.5%
4,Oc1cc(C2CCCN(Cc3cccs3)C2)nc(-c2ccccn2)n1 (stereo not given),81.5%
5,Cc1noc(C(C)C)c1C(=O)NCCCN1CCC(C)CC1,-12.1%
6,CC(C)Nc1ncnc2c1CCN(Cc1ccoc1)CC2,-22.1%
7,Cc1cc(CN2CCCCC2Cn2cncn2)no1 (stereo not given),20.8%
8,O=C(c1cc(Br)ccc1-n1cnnn1)N1CCCCC1,24.2%
9,O=C1CC2(CCCC2)CC(=O)N1CCn1cnnc1,-28.9%
10,COCC(=O)N1CCC(c2n[nH]c3nccnc23)CC1,-22.6%
11,CNC(=O)CS(=O)(=O)Cc1ccc(OC)c(F)c1,52.2%
12,Cc1ccc(CN(CCCO)Cc2nc3ccccc3[nH]2)s1,29.1%
13,Cc1nc(C2CCCCN2S(C)(=O)=O)no1 (stereo not given),-4.87%
14,CCC(C)NC(=O)c1cccc(CNCc2csc(C(C)C)n2)c1 (stereo not given),64.5%
15,CC(C)c1nnc2n1CCN(C(=O)c1cn(-c3ccccc3)nn1)C2,21.1%
16,c1ccc(OC2C[C@@H]3CN(Cc4cnccn4)C[C@@H]3C2)cc1 (stereo not given in full),-15.3%
17,Cc1cnn(CCC(=O)N2CCN(c3nc(C)cs3)CC2)c1,62.8%
18,CCS(=O)(=O)N1CC[C@H]2CO[C@H](CN(C)C)[C@H]2C1,19.4%
19,CCn1nc(C)cc1C(=O)N1C[C@@H]2C[C@@H](c3nc(C)cs3)O[C@@H]2C1,15.6%
20,CCN(CC)C(=O)c1nc2c(s1)CCN(C(=O)CCC(=O)OC)CC2,12.7%
21,COc1ncc(C2(O)CCN(Cc3cccc(F)c3F)CC2)c(OC)n1,44.1%
22,CCN(CCO)C[C@@H]1CN(c2nc(C)cc(C)n2)C[C@@H]1CO,54.6%
23,CCc1nnc(NC(=O)c2ccc(C3CCCN3CC(C)C)s2)s1 (stereo not given),15.9%
24,COCC1COCCC12CCN(C(=O)CCc1ccccc1C)CC2 (stereo not given),-30.6%
25,Cc1noc(CN(Cc2ccco2)Cc2cccc3c2OCO3)n1,30.3%
26,CC(=O)NCCC1CCN(c2nc(C(C)(C)C)nc3c2cnn3C)CC1,64.9%
27,CN1CCC2(CC1)CN(C(=O)c1cccnc1)c1ccc(Cl)cc12,26.7%
28,CCc1nc(C2CCCN2C(=O)c2ccc3c(c2)COC3)no1 (stereo not given),33.8%

row,SMILES,INHIBITION
1,O=S(=O)(C1CC1)N1CCO[C@H]2[C@@H](Oc3ncccc3F)CC[C@@H]21,-30%
2,COCC(=O)N1CCn2c(Cn3cncn3)cnc2C1C (stereo not given),36.2%
3,Cc1ccccc1-n1cc(CNc2ncnc3c2CCNCC3)cn1,-20.7%
4,Cc1cc(S(=O)(=O)NCC[S+](C)[O-])c(F)cc1F (stereo not given),37.6%
5,CCN(CC)c1ncnc2c(C)nn(CC)c12,35.4%
6,Cc1nn(C)c(C)c1C(C)NCc1ccc(OC(C)C)cc1 (stereo not given),-37.7%
7,Cn1c(=O)oc2cc(Nc3ncc(C#N)cc3Cl)ccc21,58.9%
8,O=C(NCc1ccccc1)c1nn(C2CCS(=O)(=O)C2)c2c1CCCC2 (stereo not given),20.1%
9,CS(=O)(=O)c1cccc(C(=O)NCC2Cc3ccccc3O2)c1 (stereo not given),9.06%
10,O=C(C1CC(c2ccccc2)=NO1)N1CCCCc2ccccc21 (stereo not given),-15%
11,COCc1nc(CN2CCOC(CN(C)c3cccnn3)C2)cs1 (stereo not given),-8.11%
12,COc1ccccc1S(=O)(=O)Nc1cnc(O)cc1C,-13.6%
13,CC(=O)Nc1ccc(CN2C[C@@H]3CC[C@H]2CN(c2ncccn2)C3)cc1,-8%
14,Cc1c(C(=O)NCCC2CN(C)CCO2)n(C)c2c(C)cccc12 (stereo not given),33.4%
15,Cc1cccc(C(=O)N2CC(Cc3nccc4ccn(C)c34)C2)n1,-23.8%
16,Cc1nnc(NC(=O)NCc2ccc(OC(C)C)nc2)s1,21.5%
17,Cc1ccc(CNCc2nnc3n2CC(C(F)(F)F)CC3)cc1 (stereo not given),45.1%
18,COc1cc(F)ccc1-c1cc(CO)ccn1,37.7%
19,CNC(=O)[C@@H](c1ccccc1OC)N1CCC[C@H]1C(=O)N1CC[C@@H](O)C1,-63.5%
20,Cn1nc(C2CCCC2)c(-c2ccc3c(c2)OCO3)c1N,48%
21,CS(=O)(=O)NCCN(CCCO)C1CCc2ccccc21 (stereo not given),51.7%
22,Cc1csc(N2CCN(C(=O)C3(C#N)CCCC3)CC2)n1,-9.75%
23,CCCc1nc(CNC(C)Cn2cccn2)cs1 (stereo not given),-31.5%
24,CN(C)c1ccccc1C(=O)N1CCCC(c2cccc(C(=O)O)c2)C1 (stereo not given),33.4%
25,N#CCSCCCN1CCN(C(=O)c2ccccc2F)CC1,69.7%
26,Cc1ccccc1-c1cncc(C2CCN(C3CCOCC3)CC2)n1,64.1%
27,O=C(NCc1ccco1)c1cccc(CN2CCCC2CO)c1 (stereo not given),5.58%
